Settings in all cases: concentration: 1 μM,replicates: in singlicate; n = 1
In experiment [1] the test system is T1, HASPIN.
T1 construct: gene GSG2

Experiment [2] deals with HCK.
In experiment [3] the test system is HIPK1.
The test system of experiment [4] is HIPK2.
The test system of experiment [5] is HIPK3.
In experiment [6] the test system is HIPK4.
The subject of experiment [7] is HPK1.
Experiment [8] deals with HUNK.
The subject of experiment [9] is ICK.
The test system of experiment [10] is IGF1R.
Experiment [11] deals with T2, IKK-alpha.
T2 construct: gene CHUK

Experiment [12] relates to T3, IKK-beta.
T3 construct: gene IKBKB

Experiment [13] relates to T4, IKK-epsilon.
T4 construct: gene IKBKE

In experiment [14] the test system is INSRR.
Experiment [15] concerns INSR.
The test system of experiment [16] is IRAK1.
In experiment [17] the test system is IRAK3.
Experiment [18] relates to IRAK4.
Experiment [19] has as its system ITK.
In experiment [20] the test system is JAK1(JH1domain-catalytic).
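Also: KINOMEscan kinase panel screen.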

For `Nc1nc(Nc2ccccc2)cc(-c2ccc3c(N)n[nH]c3c2)n1` [GSK2225749], the “%Inh” value in experiment [1] is given as 53%; in experiment [2], 12%; in [3], 4%; in experiment [4], 15%; in experiment [5], 12%; in experiment [6], 41%. The “%Inh” value is 2% in [7]; 0% in experiment [8]; 4% in experiment [9]; 0% in experiment [10]; 27% in experiment [11]; 18% in experiment [12]. Besides, the “%Inh” value in [13] amounted to 17%; in experiment [14], 6%; in experiment [15], 0%; in [16], 0%; in [17], 0%; in [18], 4%. The “%Inh” value in experiment [19] and in experiment [20] was 0% each time.
As to `Cc1occc1-c1nc(N)c(OC[C@@H](N)Cc2c[nH]c3ccccc23)cc1-c1cc2c(C)n[nH]c2cn1` [GSK1660450], the “%Inh” value in [1] turned out to be 71%; in experiment [2], 14%; in [3] it was 97.2%; in [4], 99.1%; in experiment [5], 98.8%; in experiment [6] it was 79%. The “%Inh” value in [7] is 90.6%; in [8], 0%; in experiment [9] it was 68%; in experiment [10] it was 0%; in experiment [11], 0%; in experiment [12] it was 9%. The “%Inh” value in experiment [13] was 0%; in [14] it was 0%; in [15] it was 0%; in experiment [16] it was 12%; in [17], 12%; in experiment [18] it was 1%. The “%Inh” value in experiment [19] is listed as 13%; in experiment [20], 0%.
As for `CC(C)Nc1cc(-c2ccc3c(N)n[nH]c3c2)nc(N)n1` [GSK2221681], the “%Inh” value in experiment [1] came out at 48%; in experiment [2] it was 0%; in experiment [3] it was 10%; in [4] it was 0%; in [5], 3%; in experiment [6], 23%. The “%Inh” value in [7] was found to be 33%; in experiment [8], 0%; in [9] it was 7%; in [10], 2%; in experiment [11], 19%; in [12] it was 19%. The “%Inh” value in experiment [13] is 32%; in experiment [14], 2%; in [15] it was 2%; in experiment [16], 0%; in experiment [17] it was 0%; in experiment [18], 0%. Further, the “%Inh” value in experiment [19] came out at 13%; in experiment [20] it was 0%.
`CCN(CC)CCOc1ccc(Nc2ncc3cc(-c4c(Cl)cccc4Cl)c(=O)n(C)c3n2)cc1` [SB-601273]: the “%Inh” value is given as 30% in [1]; 99.7% in [2]; 9% in [3]; 34% in experiment [4]; 0% in experiment [5]; 52% in [6]. The “%Inh” value in [7] amounted to 98.8%; in experiment [8], 55%; in experiment [9], 4%; in experiment [10], 43%; in [11] it was 0%; in [12], 0%. The “%Inh” value in experiment [13] was determined as 79%; in [14], 47%; in experiment [15], 63%; in experiment [16], 94.3%; in experiment [17], 0%; in [18], 0%. The “%Inh” value in experiment [19] was found to be 6%; in [20], 92%.
For the compound `COc1ccc(C[C@@H](CN)NC(=O)c2cc(Br)c(-c3ccnc4[nH]ccc34)s2)cc1.Cl.Cl` [GSK1389063], the “%Inh” value was found to be 84% in [1]; 0% in experiment [2]; 95.1% in experiment [3]; 94% in experiment [4]; 97.4% in experiment [5]; 89% in [6]. The “%Inh” value stood at 77% in [7]; 0% in experiment [8]; 64% in experiment [9]; 0% in experiment [10]; 52% in experiment [11]; 83% in experiment [12]. The “%Inh” value was 26% in [13]; 0% in experiment [14]; 9% in experiment [15]; 83% in experiment [16]; 37% in [17]; 32% in experiment [18]. Besides, the results for the “%Inh” value in experiment [19] and in experiment [20] were 22% and 67%, respectively.
Consider `CN(C)CC(O)COc1ccc(Nc2nccc(-c3cnn4nc(N5CCOCC5)ccc34)n2)cc1` (stereo not drawn) [GW767488], for which the “%Inh” value in [1] was found to be 87%; in experiment [2], 0%; in experiment [3], 99.5%; in experiment [4], 100%; in [5], 99.6%; in experiment [6], 87%. In addition, the “%Inh” value is given as 8% in [7]; 0% in experiment [8]; 94.1% in experiment [9]; 0% in experiment [10]; 96% in [11]; 93.8% in experiment [12]. For the same compound, the “%Inh” value amounted to 58% in [13]; 0% in experiment [14]; 13% in experiment [15]; 99.9% in experiment [16]; 82% in [17]; 37% in [18]. The “%Inh” value in [19] was found to be 36%; in experiment [20] it was 0%.
Regarding `Cl.Cl.NC[C@H](Cc1ccc(C(F)(F)F)cc1)NC(=O)c1cc(Br)c(-c2ccnc3[nH]ccc23)s1` [GSK1487252], the “%Inh” value in experiment [1] was 48%; in experiment [2] it was 0%; in experiment [3] it was 38%; in experiment [4], 0%; in experiment [5], 48%; in [6] it was 93.4%. For the same compound, the “%Inh” value in [7] came out at 54%; in experiment [8], 0%; in experiment [9], 12%; in experiment [10], 11%; in experiment [11], 30%; in [12], 43%. Also, the “%Inh” value turned out to be 11% in experiment [13]; 0% in experiment [14]; 0% in experiment [15]; 40% in experiment [16]; 0% in experiment [17]; 18% in [18]. For the same compound, the “%Inh” value in experiment [19] worked out at 16%; in [20], 9%.
Take `CCn1c(-c2nonc2N)nc2c(C#CC(C)(C)O)nc(OCCN)cc21.Cl.Cl` [GSK902056]: the “%Inh” value is 0% in [1]; 0% in experiment [2]; 6% in experiment [3]; 0% in experiment [4]; 43% in [5]; 0% in experiment [6]. Also, the “%Inh” value is reported as 42% in [7]; 0% in experiment [8]; 0% in experiment [9]; 0% in experiment [10]; 23% in experiment [11]; 19% in experiment [12]. In addition, the “%Inh” value in [13] is 0%; in experiment [14] it was 9%; in [15], 0%; in experiment [16] it was 28%; in experiment [17], 4%; in experiment [18] it was 18%. The “%Inh” value came out at 17% in [19] and 13% in experiment [20].
In the case of `Cc1cc(C(=O)Nc2ccc(Oc3ccc4nc(NC(=O)C5CC5)cn4n3)cc2)nn1-c1ccccc1`, the “%Inh” value in [1] amounted to 0%; in [2], 73%; in experiment [3], 60%; in experiment [4] it was 0%; in [5], 0%; in experiment [6], 18%. In addition, the “%Inh” value in experiment [7] is on record as 42%; in [8] it was 0%; in experiment [9] it was 0%; in experiment [10], 0%; in [11], 0%; in experiment [12], 0%. Besides, the “%Inh” value in [13] is 0%; in [14], 0%; in [15] it was 0%; in experiment [16], 0%; in experiment [17], 21%; in experiment [18], 0%. For the same compound, the “%Inh” value in experiment [19] and in experiment [20] was 0% throughout.

Source of the values: paper PMC5540273 (PLoS ONE, 2017).
